Experimental data taken from PubChem BioAssay (NCATS).
Results filed as inconclusive are left out. Where a call stands in place of a potency, no number is given. Calls of active or inactive are those of the source. The call rests on the fitted dose curve; in most records, active means well fitted curve in the direction sought with a large enough effect; inconclusive means small, poorly fitted or top-dose-only effect, or another doubt; inactive means no such curve, though single readings can be large; an effect the other way counts as inactive or inconclusive.

Molecular target: Protein phosphatase 1D (Homo sapiens) (UniProt O15297)
Experiment: RapidFire Mass Spectrometry qHTS Assay for Modulators of WT P53-Induced Phosphatase 1 (WIP1) (AID 1347424)
Conditions: WIP1 dephosphorylation of phosphopeptide, RapidFire MS; series mostly up to 128 µM
Method in brief: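 RapidFire MS readout of dephosphorylated VEPPL-S-QETFS product, with 1 uM isotope-labelled peptide standard. Reaction: 10 nM WIP1, 2 uM phosphopeptide substrate, 5 min, room temperature, after 1 h compound preincubation; stopped with 0.5% formic acid.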

Sequence of Protein phosphatase 1D (Homo sapiens) (O15297 whole entry, looked up): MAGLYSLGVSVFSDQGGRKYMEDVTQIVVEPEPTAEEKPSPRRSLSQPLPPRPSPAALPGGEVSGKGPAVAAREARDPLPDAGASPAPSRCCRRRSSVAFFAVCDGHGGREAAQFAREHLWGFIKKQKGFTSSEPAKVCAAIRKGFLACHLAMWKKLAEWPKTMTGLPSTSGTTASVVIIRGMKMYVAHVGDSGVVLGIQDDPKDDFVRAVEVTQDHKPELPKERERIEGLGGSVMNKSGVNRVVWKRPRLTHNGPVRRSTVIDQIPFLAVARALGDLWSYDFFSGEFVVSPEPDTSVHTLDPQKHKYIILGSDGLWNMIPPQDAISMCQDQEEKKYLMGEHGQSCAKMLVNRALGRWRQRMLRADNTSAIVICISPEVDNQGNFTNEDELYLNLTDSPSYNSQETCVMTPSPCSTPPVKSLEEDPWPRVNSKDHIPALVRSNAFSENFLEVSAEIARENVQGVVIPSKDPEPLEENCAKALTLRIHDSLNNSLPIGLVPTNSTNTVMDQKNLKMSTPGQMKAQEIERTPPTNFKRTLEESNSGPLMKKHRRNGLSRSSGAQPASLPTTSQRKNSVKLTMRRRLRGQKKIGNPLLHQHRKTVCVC

Row | SMILES | Potency
1 | CCOP(=O)(NC(C)C)Oc1ccc(SC)c(C)c1 (stereo not given) | inactive
2 | C1CCC(NC2CCCCC2)CC1 | inactive
3 | CCC1(CCC(C)C)C(=O)NC(=O)NC1=O | inactive
4 | O=[N+]([O-])c1c(Cl)c(Cl)cc(Cl)c1Cl | inactive
5 | O=[N+]([O-])c1cc([N+](=O)[O-])c2ccccc2c1 | inactive
6 | c1cc2ccc3cccc4ccc(c1)c2c34 | inactive
7 | C=CC(=O)NCNC(=O)C=C | inactive
8 | OCCCBr | inactive
9 | O=S(=O)(O)C(F)(F)C(F)(F)C(F)(F)C(F)(F)F | inactive
10 | Nc1ccc(Cl)cc1 | inactive
11 | Fc1cc(Br)ccc1CBr | inactive
12 | COCCOCCO | inactive
13 | CCO/N=C(\CC)C1=C(O)CC(c2c(C)cc(C)cc2C)CC1=O (stereo not given) | inactive
14 | C=CCC1=C(C)C(OC(=O)C2C(C=C(C)C)C2(C)C)CC1=O (stereo not given) | inactive
15 | CCCCOC(=O)c1ccccc1C(=O)OCc1ccccc1 | inactive
16 | S=C(SSC(=S)N1CCCCC1)N1CCCCC1 | inactive
17 | O=C(O)C(Cl)Cl | inactive
18 | CC(C)Oc1cccc(NC(=O)c2ccccc2C(F)(F)F)c1 | inactive
19 | O=C(O)COc1ccccc1 | inactive
20 | Cc1ccc(Cl)c(O)c1 | inactive
21 | O=S(=O)(c1ccc(Cl)cc1)c1ccc(Cl)cc1 | inactive
22 | O=C(Nc1ccccc1-c1ccc(Cl)cc1)c1cccnc1Cl | inactive
23 | O=[N+]([O-])c1ccc([As](=O)(O)O)cc1 | inactive

Molecular target: Protein phosphatase 1D (Homo sapiens) (UniProt O15297)
Experiment: Rhodamine-PBP qHTS Assay for Modulators of WT P53-Induced Phosphatase 1 (WIP1) (AID 1347425)
Conditions: recombinant WIP1, Rhodamine-PBP phosphate fluorescence, real-time; series mostly up to 116 µM
Method in brief: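 5 nM WIP1 + 10 uM Rh-PBP, 50 mM Tris pH 7.5, 30 mM MgCl2, 1 mM TCEP, 0.1 mM EGTA, BSA; cpds pinned, 1 hr RT; + 10 uM phosphopeptide; fluorescence 1-min reads x 11 min; delta = f1 - f0.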

Row | SMILES | outcome
24 | O=C(O)c1cc(Oc2ccc(C(F)(F)F)cc2Cl)ccc1[N+](=O)[O-] | inactive
25 | ClC1=C(Cl)[C@]2(Cl)[C@@H]3[C@@H]4C[C@@H]([C@H]5O[C@@H]45)[C@@H]3[C@@]1(Cl)C2(Cl)Cl | inactive
26 | CCOP(=O)(NC(C)C)Oc1ccc(SC)c(C)c1 (stereo not given) | inactive
27 | C1CCC(NC2CCCCC2)CC1 | inactive
28 | CCC1(CCC(C)C)C(=O)NC(=O)NC1=O | inactive
29 | O=[N+]([O-])c1c(Cl)c(Cl)cc(Cl)c1Cl | inactive
30 | O=[N+]([O-])c1cc([N+](=O)[O-])c2ccccc2c1 | inactive
31 | c1cc2ccc3cccc4ccc(c1)c2c34 | inactive
32 | C=CC(=O)NCNC(=O)C=C | inactive
33 | OCCCBr | inactive
34 | O=S(=O)(O)C(F)(F)C(F)(F)C(F)(F)C(F)(F)F | inactive
35 | Nc1ccc(Cl)cc1 | inactive
36 | Fc1cc(Br)ccc1CBr | inactive
37 | COCCOCCO | inactive
38 | CCO/N=C(\CC)C1=C(O)CC(c2c(C)cc(C)cc2C)CC1=O (stereo not given) | inactive
39 | C=CCC1=C(C)C(OC(=O)C2C(C=C(C)C)C2(C)C)CC1=O (stereo not given) | inactive
40 | CCCCOC(=O)c1ccccc1C(=O)OCc1ccccc1 | inactive
41 | S=C(SSC(=S)N1CCCCC1)N1CCCCC1 | inactive
42 | O=C(O)C(Cl)Cl | inactive
43 | CC(C)Oc1cccc(NC(=O)c2ccccc2C(F)(F)F)c1 | inactive
44 | O=C(O)COc1ccccc1 | inactive
45 | Cc1ccc(Cl)c(O)c1 | inactive
46 | O=S(=O)(c1ccc(Cl)cc1)c1ccc(Cl)cc1 | inactive
47 | O=C(Nc1ccccc1-c1ccc(Cl)cc1)c1cccnc1Cl | inactive
48 | O=[N+]([O-])c1ccc([As](=O)(O)O)cc1 | inactive

Tested on: not listed separately
Experiment: Validation qHTS assay for inhibitors of Activation Induced Cytidine Deaminase (AID): UDG Counterscreen signal (AID 1347427)
Conditions: biochemical UDG counterscreen, fluorescence signal; series mostly up to 115 µM
Method in brief: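 Fluorescence at 560 nm excitation, 665 nm emission reports UDG signal after 250 mM NaOH (2x) addition and 30 min. Enzymes (AID 1 uM, UDG 2 U/mL, at 4/3x) preincubated 10 min with compound, then 4 h with 4x 250 nM DJC20/DJC23 substrate at room temperature.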

Row | SMILES | outcome
49 | CN[C@@H]1C[C@@H](c2ccc(Cl)c(Cl)c2)c2ccccc21 | inactive
50 | c1ccc(CCCN2CCN(CCOC(c3ccccc3)c3ccccc3)CC2)cc1 | inactive
51 | Cc1nccc2c1[nH]c1ccccc12 | inactive

Molecular target: Single-stranded DNA cytosine deaminase (Homo sapiens) (UniProt Q9GZX7)
Experiment: Validation qHTS assay for inhibitors of Activation Induced Cytidine Deaminase (AID): AID signal (AID 1347429)
Conditions: Recombinant AID, FRET ssDNA deamination with UDG, fluorescence; series mostly up to 115 µM
Method in brief: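 AID+UDG coupled FRET deamination; cpds up to 114 uM final; DJC20/DJC23 substrate, 4 hr RT; NaOH stop, 30 min RT; read Ex 540/Em 590.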

Sequence of Single-stranded DNA cytosine deaminase (Homo sapiens) (Q9GZX7 whole entry, looked up): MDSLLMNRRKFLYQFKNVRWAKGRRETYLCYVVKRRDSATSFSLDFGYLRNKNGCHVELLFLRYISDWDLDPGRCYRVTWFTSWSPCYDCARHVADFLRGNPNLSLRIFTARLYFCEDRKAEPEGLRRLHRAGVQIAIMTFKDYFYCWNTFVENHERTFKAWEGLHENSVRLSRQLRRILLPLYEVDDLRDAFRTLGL

Row | SMILES | outcome
52 | COc1ccc2c(c[n+](C)c3c4cc5c(cc4ccc23)OCO5)c1OC | inactive
53 | CN[C@@H]1C[C@@H](c2ccc(Cl)c(Cl)c2)c2ccccc21 | inactive
54 | c1ccc(CCCN2CCN(CCOC(c3ccccc3)c3ccccc3)CC2)cc1 | inactive
55 | Cc1nccc2c1[nH]c1ccccc12 | inactive
